Most compounds without a hit are left out; they make up all but 10% or so of the library.
RORgamma inh: blocks mouse ROR gamma transcriptional activity | P51450 | Drosophila S2 Gal4-RORgamma UAS-luciferase reporter, 20 h | Potency, µM (top dose mostly 53.6 µM), for inactives: at the highest dose activity change, negative = inhibition, most hits filed as inhibitors | hit rate 5.4% among 310,000 | AID 2551; further: on the % scale 0 is the no-effect control and ±100 the full control effect; nearly all actives have a fitted effect of over 60% in size
Target sequence (P51450 whole entry, looked up, the tested form may be a part): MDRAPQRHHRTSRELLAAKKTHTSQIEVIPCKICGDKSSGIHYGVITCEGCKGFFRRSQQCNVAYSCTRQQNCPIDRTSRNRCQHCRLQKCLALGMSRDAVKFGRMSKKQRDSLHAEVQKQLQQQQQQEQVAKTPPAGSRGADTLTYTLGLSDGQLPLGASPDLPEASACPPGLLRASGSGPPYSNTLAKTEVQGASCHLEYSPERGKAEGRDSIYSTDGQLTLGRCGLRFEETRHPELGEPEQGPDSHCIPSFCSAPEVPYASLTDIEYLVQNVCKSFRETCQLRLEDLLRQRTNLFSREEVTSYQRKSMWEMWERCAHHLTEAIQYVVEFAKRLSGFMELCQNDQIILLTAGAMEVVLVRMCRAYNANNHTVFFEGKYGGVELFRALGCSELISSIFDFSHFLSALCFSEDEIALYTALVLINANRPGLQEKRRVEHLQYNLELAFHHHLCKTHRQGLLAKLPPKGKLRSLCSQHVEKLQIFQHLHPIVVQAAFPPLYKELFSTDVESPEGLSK
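Drosophila S2 cells stably expressing Gal4-DBD/mouse RORγ fusion under metallothionein promoter plus UAS-luciferase; compound 1 h, then 700 uM CuSO4 induction for 20 h at ambient temperature; inhibition read as reduced luminescence.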
KB-V1 MDR tox: KB-V1 MDR subline cytotoxicity | KB-V1 MDR cells viability, CellTiter-Glo, 72 h | hit rate 3.4% among 400,000 | Potency, µM (highest dose often 46.1 µM), actives largely listed as cytotoxic | AID 1347076; further: on the % scale 0 is the no-effect control and ±100 the full control effect; nearly all actives have a fitted effect of over 60% in size
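Cytotoxicity toward P-gp-expressing KB-V1 cells was determined as loss of CellTiter-Glo luminescence after 72 h at 37 degrees C. Compounds were tested in quantitative HTS format across a concentration range, with curves fitted to normalized data.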
KB-3-1 cytotox: kills parental KB-3-1 adenocarcinoma cells; Potency, µM (doses to about 46.1 µM), usual class: cytotoxic; hit rate 1.4% among 400,000; AID 1347075; KB-3-1 viability, CellTiter-Glo ATP luminescence, 72 h; further: on the % scale 0 is the no-effect control and ±100 the full control effect; nearly all actives have a fitted effect of over 60% in size
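Luminescent ATP read-out (CellTiter-Glo) measures survival of drug-naive KB-3-1 cells after 72 h compound exposure at 37 °C. Titration series was screened from lowest to highest concentration, with DMSO vehicle plates as background controls.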
MCF10A rereplic: DNA re-replication induction in MCF 10a cells. AID 624296. MCF 10A DNA re-replication, Hoechst nuclear intensity, 48 h. Potency, µM (titrated, usually from 46.1 µM), for the others: at the highest dose activity, positive = re-replication, usual class: activators. hit rate 2.9% among 350,000; further: % of control where 0% means no effect; nearly all actives have a fitted effect of over 50% in size
VP16 counter: inhibits Gal4-VP16 luciferase reporter, ROR gamma counter-screen; Drosophila S2 Gal4-VP16 UAS-luciferase, luminescence, 20 h; Potency, µM (doses to about 53.6 µM), inactives show at the top dose activity, negative = inhibition, hits mostly inhibitors; hit rate 3.5% among 310,000;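 further: Gal4-VP16 expression switched on by copper sulfate through the metallothionein promoter; on the % scale 0 is the no-effect control and ±100 the full control effect; nearly all actives have a fitted effect of over 50% in size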
SW480 rerep: DNA re-replication induction in SW480 cells. Potency, µM (highest dose often 46.1 µM), for the others: at the top dose re-replication activation, usual class: activators. hit rate 1.8% among 340,000. SW480 DNA re-replication, Hoechst DNA content imaging, 48 h; further: % of control where 0% means no effect; nearly all actives have a fitted effect of over 55% in size
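Image-based read-out: total Hoechst fluorescence of nuclei (405 nm excitation, 500-530 nm emission), with hits raising the fraction of high-intensity nuclei. SW480 colon cells incubated 48 hr with compounds at 37 C.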
Numbers without * were called inactive; [ ] = another dose, or the depositor's remark. The call rests on the fitted dose curve; in most records, active means well fitted curve in the direction sought with a large enough effect; inconclusive means small, poorly fitted or top-dose-only effect, or another doubt; inactive means no such curve, though single readings can be large; an effect the other way counts as inactive or inconclusive. Potency means the concentration at half of the fitted maximal effect.

How did CC(C)(C)c1cc(NC(=O)Nc2ccc(Cl)cc2Cl)no1 do in these assays?
RORgamma inh: -8.0%; KB-V1 MDR tox: inactive; KB-3-1 cytotox: inactive; MCF10A rereplic: 18.4µM*; VP16 counter: -0.3%; SW480 rerep: -37.8%

How did CCc1nnc(NC(=O)CSc2nc(-c3ccccc3)cc(-c3ccc(F)cc3)c2C#N)s1 do in these assays?
RORgamma inh: inconclusive; KB-V1 MDR tox: inconclusive; KB-3-1 cytotox: inconclusive; MCF10A rereplic: 4.11µM*; VP16 counter: -6.9%; SW480 rerep: 10.3µM*

What do the screens show for `S=C(Nc1cccc(Cl)c1)N1CCN(Cc2ccccc2)CC1`?
RORgamma inh: 10µM*; KB-V1 MDR tox: inactive; KB-3-1 cytotox: inactive; MCF10A rereplic: 2.1%; VP16 counter: inconclusive; SW480 rerep: 11.9%

How did Cc1ccc(NC(=O)C2CCN(S(=O)(=O)c3ccc4c(c3)CCCC(=O)N4)CC2)c(Cl)c1 do in these assays?
KB-V1 MDR tox: inconclusive; KB-3-1 cytotox: inactive

How did O=C(O)c1cccc(N/N=C/C2=C(Cl)c3cc(Cl)ccc3SC2)c1 do in these assays?
RORgamma inh: 36.1%; KB-V1 MDR tox: inconclusive; KB-3-1 cytotox: inactive; MCF10A rereplic: 8.2µM*; VP16 counter: -27.2%; SW480 rerep: -1.1%

Results for CCc1ccc(OCCCC(=O)NCc2ccco2)cc1 ?
RORgamma inh: inconclusive; KB-V1 MDR tox: inactive; KB-3-1 cytotox: inactive; MCF10A rereplic: 10.5%; VP16 counter: inconclusive; SW480 rerep: -118.8%

What do the screens show for `Cc1cc(C)c(C(=O)CC(=O)c2ccccc2Cl)c(O)c1`?
RORgamma inh: 2.24µM*; KB-V1 MDR tox: inconclusive; KB-3-1 cytotox: inconclusive; MCF10A rereplic: inconclusive; VP16 counter: 4.47µM*; SW480 rerep: 7.3%

Results for CC1=C(C(=O)N(C)C)CC(CC(=O)NCCCCc2ccccc2)C(=O)N1Cc1ccc(C(C)(C)C)cc1 (configuration not stated) ?
KB-V1 MDR tox: inconclusive; KB-3-1 cytotox: inactive

How did Cc1noc(C)c1-c1ccc2ncnc(NCc3cccc(-c4ccccc4)c3)c2c1 do in these assays?
RORgamma inh: 7.8%; VP16 counter: inconclusive

How did COc1ccccc1NC(=O)CSc1oc(-c2cccs2)nc1S(=O)(=O)c1ccccc1 do in these assays?
KB-V1 MDR tox: inactive; KB-3-1 cytotox: inactive

How did Cc1ccc(Oc2coc3cc(OC(=O)c4cccs4)ccc3c2=O)cc1 do in these assays?
RORgamma inh: -2.5%; KB-V1 MDR tox: inactive; KB-3-1 cytotox: inactive; MCF10A rereplic: 5.4%; VP16 counter: 3.8%; SW480 rerep: -4.2%

What do the screens show for `O=C([C@@H]1CC=C[C@@H]2CCN(C3CCCCC3)C(=O)[C@@H]21)N1CCOCC1`?
KB-V1 MDR tox: inactive; KB-3-1 cytotox: inactive

What do the screens show for `CCOc1ccccc1NC(=S)Nc1ccc(S(N)(=O)=O)cc1`?
RORgamma inh: 11.2µM*; KB-V1 MDR tox: inactive; KB-3-1 cytotox: inactive; MCF10A rereplic: 6.3%; VP16 counter: -25.7%; SW480 rerep: -2.4%

Results for Cc1ccc(S(=O)(=O)N2CCN(C(=O)COC(=O)/C=C/c3ccc(OC(F)F)cc3)CC2)cc1 ?
KB-V1 MDR tox: inactive; KB-3-1 cytotox: inconclusive; MCF10A rereplic: 25.1%; SW480 rerep: 3.9%

How did CC(=O)Cc1nsc(NC(=O)c2ccc(-c3cccc(C(F)(F)F)c3)o2)n1 do in these assays?
RORgamma inh: 13.0%; KB-V1 MDR tox: 5.8µM*; KB-3-1 cytotox: inconclusive; MCF10A rereplic: 13µM*; VP16 counter: 2.4%; SW480 rerep: inconclusive

How did CCOc1ccc(N)c(SSc2cc(OCC)ccc2N)c1 do in these assays?
RORgamma inh: 7.94µM*; KB-V1 MDR tox: inactive; KB-3-1 cytotox: inactive; MCF10A rereplic: inconclusive; VP16 counter: 6.31µM*; SW480 rerep: 17.0%

What do the screens show for `CC12CCC(C(=O)N3CCCc4ccccc43)(CC1=O)C2(C)C` (configuration not stated)?
RORgamma inh: -4.3%; KB-V1 MDR tox: 16.4µM*; KB-3-1 cytotox: inactive; MCF10A rereplic: 4.0%; VP16 counter: -8.5%; SW480 rerep: 0.3%

Results for CSc1ccccc1CNc1nc(NCC2CC2)nc2ccsc12 ?
KB-V1 MDR tox: inactive; KB-3-1 cytotox: inactive

Results for CCOC(=O)c1c(C)[nH]c(C)c1S(=O)(=O)N(C)CC(=O)N1CCN(c2cccc(Cl)c2)CC1 ?
KB-V1 MDR tox: inconclusive; KB-3-1 cytotox: inactive

What do the screens show for `COC(=O)[C@@]12C[C@@H](CC(=O)NCc3ccc(C)o3)C(=O)N(Cc3ccccc3)C1=CCC(C)(C)C2`?
KB-V1 MDR tox: 18.4µM*; KB-3-1 cytotox: inactive

What do the screens show for `C=C1C(=O)OC2CC1C(OC(C)=O)CC(C)=CCCC(C)=CCC[C@@]2(C)O` (some centres not stated)?
RORgamma inh: 5.62µM*; VP16 counter: inconclusive

Results for N#Cc1cccc(NC(=O)C2CCN(c3cnccn3)CC2)c1 ?
KB-V1 MDR tox: inactive; KB-3-1 cytotox: inactive

How did CCOc1ccc(S(=O)(=O)Nc2ccc(Cl)cn2)c(C)c1C do in these assays?
RORgamma inh: -4.5%[0.365 µM]; KB-V1 MDR tox: 23.1µM*; KB-3-1 cytotox: inconclusive; MCF10A rereplic: -0.7%; SW480 rerep: -6.9%

How did Cc1ccc(NC(=O)C2CCN(c3ncnc4c3nc3n4CCCCC3)CC2)cc1Cl do in these assays?
RORgamma inh: inconclusive; KB-V1 MDR tox: inactive; KB-3-1 cytotox: inconclusive; MCF10A rereplic: 14.6µM*; VP16 counter: -8.5%; SW480 rerep: inconclusive

How did Cc1cc(/C=c2/sc3nc4ccccc4n3c2=O)c(C)n1-c1ccccn1 do in these assays?
RORgamma inh: 0.1µM*; KB-V1 MDR tox: inconclusive; KB-3-1 cytotox: inconclusive; MCF10A rereplic: inconclusive; VP16 counter: 0.251µM*; SW480 rerep: 8.3%

Source: PubChem
